Results filed as inconclusive are left out. Activity calls are given as the source filed them. Unless noted, the call rests on the fitted dose curve; in most records, active means well fitted curve in the direction sought with a large enough effect in the repeat runs; inconclusive means weak or mixed curves; inactive means no such curve, though single readings can be large; an effect the other way counts as inactive or inconclusive.
Experiments:
[1] = qHTS RealTime-Glo MT Cell Viability Assay in HEK293 cells - 0 hour (AID 1224880); further: top concentration of the series differs between compounds; nearly all actives have a fitted effect of over 45% in size
Method in brief: (§1)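 Kinetic, non-lysing viability readout. Seed HEK293 (600/well) with reagent, incubate 5 h at 37 C/5% CO2, pin 23 nL compound in DMSO, incubate at 37 C, read luminescence at 0, 8, 16, 24, 32, 40 h.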

[2] = A CellTox Green Cytotoxicity Assay to monitor cytotoxicity in HEK293 cells - 32 hour (AID 1224881); further: nearly all actives have a fitted effect of over 40% in size
Method in brief: (§2)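 Real-time, in one plate: 600 HEK293 cells/well with dead-cell DNA dye, pinned compound after 5 h, 37 C incubation over 40 h; viable cells give no appreciable fluorescence.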

[3] = A CellTox Green Cytotoxicity Assay to monitor cytotoxicity in HepG2 cells - 0 hour (AID 1224882); further: nearly all actives have a fitted effect of over 35% in size
Method in brief: (§3)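 Cytotoxicity was tracked as dead-cell DNA fluorescence in HepG2 cells treated with test compounds at 37 C; each time-point value comes from one kinetic series spanning 0, 8, 16, 24, 32 and 40 h.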

[4] = A CellTox Green Cytotoxicity Assay to monitor cytotoxicity in HepG2 cells - 32 hour (AID 1224883); further: nearly all actives have a fitted effect of over 50% in size
Method in brief: as §3

[5] = A CellTox Green Cytotoxicity Assay to monitor cytotoxicity in HEK293 cells - 8 hour (AID 1224884); further: nearly all actives have a fitted effect of over 35% in size
Method in brief: as §2

[6] = qHTS RealTime-Glo MT Cell Viability Assay in HepG2 cells - 16 hour (AID 1224885); further: nearly all actives have a fitted effect of over 50% in size
Method in brief: (§4)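 Viability was tracked continuously by NanoLuc luminescence from prosubstrate reduced by living HepG2 cells, at successive time points over 40 h of compound exposure. Cells with reagent were preincubated 5 h at 37 °C before compound addition.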

[7] = qHTS RealTime-Glo MT Cell Viability Assay in HEK293 cells - 24 hour (AID 1224886); further: top concentration of the series differs between compounds; nearly all actives have a fitted effect of over 50% in size
Method in brief: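 Viability tracked continuously by luminescence as live cells reduce a prosubstrate for NanoLuc; HEK293 cells preincubated 5 h, compound-treated at 37 C, and read at 0, 8, 16, 24, 32 and 40 h.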

[8] = qHTS RealTime-Glo MT Cell Viability Assay in HEK293 cells - 8 hour (AID 1224887); further: top concentration of the series differs between compounds; nearly all actives have a fitted effect of over 50% in size
Method in brief: as §1

[9] = A CellTox Green Cytotoxicity Assay to monitor cytotoxicity in HEK293 cells - 16 hour (AID 1224888); further: nearly all actives have a fitted effect of over 35% in size
Method in brief: as §2

[10] = A CellTox Green Cytotoxicity Assay to monitor cytotoxicity in HepG2 cells - 8 hour (AID 1224890); further: nearly all actives have a fitted effect of over 45% in size
Method in brief: as §3

[11] = qHTS assay to identify small molecule antagonists of the estrogen receptor alpha (ER-alpha) signaling pathway using the BG1 cell line in the presence of 0.1 nM 17-beta-estradiol - cell viability counter screen (AID 1259241); further: nearly all actives have a fitted effect of over 40% in size
Method in brief: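 In this screen, hormone-deprived VM7Luc4E2 cells were seeded at 4,000 per well, dosed with compound and 0.1 nM estradiol final, and incubated 22 hr at 37C and 5% CO2; fluorogenic live-cell protease signal reported viability.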

[12] = qHTS assay to identify small molecule antagonists of the androgen receptor (AR) signaling pathway using the MDA cell line in the presence of 0.5 nM R1881 - cell viability counter screen (AID 1259242); further: nearly all actives have a fitted effect of over 45% in size
Method in brief: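 Cells seeded at 3,000/well and allowed 5 hr at 37C, 0% CO2 before compound transfer and R1881 (0.5 nM final) addition; 16 hr later, live-cell protease fluorescence indicated cytotoxicity.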

[13] = molecular target: Estrogen receptor (Homo sapiens) (UniProt P03372); assay: qHTS assay to identify small molecule antagonists of the estrogen receptor alpha (ER-alpha) signaling pathway using the BG1 cell line in the presence of 0.1 nM 17-beta-estradiol (AID 1259244); further: nearly all actives have a fitted effect of over 50% in size
Method in brief: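 Luciferase signal from VM7Luc4E2 ERE-reporter cells, co-dosed with test compound and 0.1 nM final 17beta-estradiol for 22 h, read with ONE-Glo.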

[14] = qHTS assay to identify small molecule HDAC inhibitors (AID 1259364);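 further: wild-type HCT-116 cells with endogenous class I/II HDAC activity; top concentration of the series differs between compounds; nearly all actives have a fitted effect of over 45% in size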
Method in brief: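 HCT-116 wt cells, 1,500/well, overnight attach. Compounds (DMSO) 2 h, 37 °C. HDAC-Glo I/II, 30 min RT. Luminescence.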

[15] = qHTS assay to identify small molecule HDAC inhibitors - cell viability counter screen (AID 1259365)
Method in brief: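 Measured quantity is CellTiter-Glo luminescence from wild-type HCT-116 cells after compound incubation of 2hr at 37C, 5% CO2; reagent developed 30min at room temperature.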

[16] = qHTS assay to identify small molecule antagonists of the sonic hedgehog signaling (Shh) pathway - cell viability counter screen (AID 1259367); further: nearly all actives have a fitted effect of over 55% in size
Method in brief: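 Fluorescence read-out (CellTiter-Fluor, 1 hr at 37C) taken after 23 hr compound treatment of 3T3 Gli1-Luc cells stimulated with conditioned medium. Cells were seeded at 2,000 per well and pre-incubated 4 hr.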

[17] = qHTS assay to identify small molecule agonists of the sonic hedgehog signaling (Shh) pathway - cell viability counter screen (AID 1259366); further: nearly all actives have a fitted effect of over 50% in size
Method in brief: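 In quantitative high-throughput format, 3T3 Gli1-Luc cells were exposed to compounds for 24hr and multiplexed for viability using CellTiter-Fluor, incubated 1hr at 37C before the fluorescence read.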

[18] = qHTS RealTime-Glo MT Cell Viability Assay in HepG2 cells - 0 hour (AID 1224889); further: nearly all actives have a fitted effect of over 50% in size
Method in brief: as §4

[19] = qHTS assay to identify small molecule phospholipidosis (PLD) inducers (AID 1259344; active means well fitted curve in the direction sought with a large enough effect; an effect the other way counts as inactive or inconclusive)
Method in brief: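 Read-out is LipidTOX Red fluorescence (ex 595/em 615) imaged in HepG2 cells after 24 h compound exposure at 37 C, with Hoechst nuclear counterstain (ex 352/em 461) allowing per-cell normalisation.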

[20] = molecular target: Androgen receptor (Homo sapiens) (UniProt P10275); assay: qHTS assay to identify small molecule antagonists of the androgen receptor (AR) signaling pathway using the MDA cell line in the presence of 0.5 nM R1881 (AID 1259243); further: nearly all actives have a fitted effect of over 50% in size
Method in brief: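 Luminescence from an AR/GR-responsive MMTV-luciferase construct in MDA-kb2 breast carcinoma cells, read 30 min after ONE-Glo, following 16 hr co-treatment with compounds and 0.5 nM R1881.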
On the % scale 0 is the no-effect control and ±100 the full control effect.

Chain of Estrogen receptor (Homo sapiens) (P03372 whole entry, looked up): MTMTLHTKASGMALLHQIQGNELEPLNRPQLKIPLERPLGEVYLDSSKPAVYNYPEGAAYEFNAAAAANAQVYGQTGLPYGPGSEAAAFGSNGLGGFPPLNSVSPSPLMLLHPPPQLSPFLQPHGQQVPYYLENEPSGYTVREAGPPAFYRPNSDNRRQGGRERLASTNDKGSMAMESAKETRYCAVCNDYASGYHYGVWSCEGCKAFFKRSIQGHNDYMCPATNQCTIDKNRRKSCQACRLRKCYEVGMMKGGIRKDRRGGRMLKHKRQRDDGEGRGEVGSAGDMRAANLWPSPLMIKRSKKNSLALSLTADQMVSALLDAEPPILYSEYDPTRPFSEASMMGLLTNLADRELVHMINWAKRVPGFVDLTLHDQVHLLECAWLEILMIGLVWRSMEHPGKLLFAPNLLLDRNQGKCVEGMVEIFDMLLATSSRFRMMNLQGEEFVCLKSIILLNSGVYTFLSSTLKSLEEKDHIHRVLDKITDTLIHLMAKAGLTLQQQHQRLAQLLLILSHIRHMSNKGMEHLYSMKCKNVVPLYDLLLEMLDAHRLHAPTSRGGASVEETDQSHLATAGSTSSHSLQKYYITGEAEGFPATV
Chain of Androgen receptor (Homo sapiens) (P10275 whole entry, looked up): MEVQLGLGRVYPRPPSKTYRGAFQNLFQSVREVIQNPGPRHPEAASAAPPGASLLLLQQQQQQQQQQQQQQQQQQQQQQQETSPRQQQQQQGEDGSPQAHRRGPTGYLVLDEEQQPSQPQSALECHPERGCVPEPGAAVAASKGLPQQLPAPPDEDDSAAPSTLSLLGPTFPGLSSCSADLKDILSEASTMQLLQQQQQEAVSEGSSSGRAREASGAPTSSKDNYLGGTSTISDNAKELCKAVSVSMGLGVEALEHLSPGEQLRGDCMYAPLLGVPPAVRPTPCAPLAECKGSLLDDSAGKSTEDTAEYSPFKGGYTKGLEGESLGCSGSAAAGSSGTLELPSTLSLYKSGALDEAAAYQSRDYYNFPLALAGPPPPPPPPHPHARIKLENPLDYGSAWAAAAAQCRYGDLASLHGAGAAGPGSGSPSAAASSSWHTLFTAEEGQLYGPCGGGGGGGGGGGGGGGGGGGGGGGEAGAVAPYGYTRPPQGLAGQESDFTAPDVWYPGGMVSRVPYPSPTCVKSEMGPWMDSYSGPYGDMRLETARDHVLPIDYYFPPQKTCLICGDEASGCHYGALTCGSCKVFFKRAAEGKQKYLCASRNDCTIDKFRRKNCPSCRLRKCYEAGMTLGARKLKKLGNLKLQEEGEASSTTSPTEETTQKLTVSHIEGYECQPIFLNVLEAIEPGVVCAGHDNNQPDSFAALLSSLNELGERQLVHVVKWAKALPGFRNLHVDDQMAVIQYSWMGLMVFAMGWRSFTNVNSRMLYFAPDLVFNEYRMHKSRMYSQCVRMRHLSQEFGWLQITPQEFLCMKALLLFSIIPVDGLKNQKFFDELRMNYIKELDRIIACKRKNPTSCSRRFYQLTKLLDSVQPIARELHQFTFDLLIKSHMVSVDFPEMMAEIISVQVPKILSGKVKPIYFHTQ

CCCC1CCCC(=O)O1 (centres undefined)
inactive: Potency [1] | Potency [2] | Potency [3] | Potency [4] | Potency [5] | outcome [6] | Potency [7] | Potency [8] | Potency [9] | Potency [10] | Potency [11] | Potency [12] | Potency [13] | Potency [14] | outcome [15] | Potency [16]

C[C@H]1C[C@H]2[C@@H]3CCC4=CC(=O)C=C[C@]4(C)[C@@]3(F)[C@@H](O)C[C@]2(C)[C@@]1(O)C(=O)COP(=O)(O)O
inactive: Potency [1] | Potency [2] | Potency [3] | Potency [4] | Potency [5] | outcome [6] | Potency [7] | Potency [8] | Potency [9] | Potency [10] | Potency [11] | Potency [12] | Potency [13] | Potency [14] | outcome [15] | Potency [17]

CCCCCCCCCCCCSCCOCCO
inactive: Potency [1] | Potency [2] | Potency [3] | Potency [4] | Potency [5] | outcome [6] | Potency [8] | Potency [9] | Potency [18] | Potency [10] | Potency [11] | Potency [12] | Potency [13] | Potency [19] | Potency [14] | outcome [15] | Potency [16]

C=CCCC
inactive: Potency [1] | Potency [2] | Potency [3] | Potency [4] | Potency [5] | outcome [6] | Potency [7] | Potency [8] | Potency [9] | Potency [10] | Potency [11] | Potency [12] | Potency [13] | Potency [14] | Potency [17] | Potency [16]

CC(=O)Oc1cccc2c1C(=O)c1c(OC(C)=O)cc(C(=O)O)cc1C2=O
inactive: Potency [1] | Potency [2] | Potency [3] | Potency [4] | Potency [5] | outcome [6] | Potency [7] | Potency [8] | Potency [9] | Potency [10] | Potency [19] | Potency [14] | outcome [15] | Potency [17] | Potency [16]

CC(O)CN (centres undefined)
inactive: Potency [1] | Potency [2] | Potency [3] | Potency [4] | Potency [5] | outcome [6] | Potency [7] | Potency [8] | Potency [9] | Potency [10] | Potency [11] | Potency [12] | Potency [13] | Potency [14] | Potency [17]

CCCCCCCCNC
inactive: Potency [1] | Potency [2] | Potency [3] | Potency [4] | Potency [5] | outcome [6] | Potency [7] | Potency [8] | Potency [9] | Potency [10] | Potency [11] | Potency [12] | Potency [14] | outcome [15] | Potency [17] | Potency [16]

O=Cc1ccc([N+](=O)[O-])cc1
inactive: Potency [1] | Potency [2] | Potency [3] | Potency [4] | Potency [5] | outcome [6] | Potency [7] | Potency [8] | Potency [9] | Potency [10] | Potency [11] | Potency [12] | Potency [13] | Potency [14] | outcome [15] | Potency [17] | Potency [16]

CCCCCC1CCC(=O)O1 (centres undefined)
inactive: Potency [1] | Potency [2] | Potency [3] | Potency [4] | Potency [5] | outcome [6] | Potency [7] | Potency [8] | Potency [9] | Potency [10] | Potency [11] | Potency [12] | Potency [13] | Potency [14] | outcome [15] | Potency [17] | Potency [16]

CCCCOc1ccc(N)cc1
inactive: Potency [1] | Potency [2] | Potency [3] | Potency [4] | Potency [5] | outcome [6] | Potency [7] | Potency [8] | Potency [9] | Potency [10] | Potency [11] | Potency [12] | Potency [13] | Potency [14] | outcome [15] | Potency [17] | Potency [16]

Nc1ccc(-c2ccc(F)cc2)cc1
inactive: Potency [1] | Potency [2] | Potency [3] | Potency [4] | Potency [5] | outcome [6] | Potency [7] | Potency [9] | Potency [18] | Potency [10] | Potency [11] | Potency [12] | Potency [13] | outcome [15]

C=CC(C)(O)CC/C=C(/C)CCC=C(C)C (centres undefined)
inactive: Potency [1] | Potency [2] | Potency [3] | Potency [4] | Potency [5] | outcome [6] | Potency [7] | Potency [8] | Potency [9] | Potency [10] | Potency [11] | Potency [12] | Potency [14] | Potency [17] | Potency [16]

CC(C)NC(=O)c1ccccc1N
inactive: Potency [1] | Potency [2] | Potency [3] | Potency [4] | Potency [5] | outcome [6] | Potency [7] | Potency [8] | Potency [9] | Potency [10] | Potency [11] | Potency [12] | Potency [13] | Potency [14] | outcome [15] | Potency [17] | Potency [16]

O=C(O)c1ccncc1
inactive: Potency [1] | Potency [2] | Potency [3] | Potency [4] | Potency [5] | outcome [6] | Potency [8] | Potency [9] | Potency [18] | Potency [10] | Potency [11] | Potency [12] | Potency [20] | Potency [14] | outcome [15] | Potency [17] | Potency [16]

SCCOCCOCCS
inactive: Potency [1] | Potency [2] | Potency [3] | Potency [4] | Potency [5] | outcome [6] | Potency [7] | Potency [9] | Potency [18] | Potency [10] | Potency [11] | Potency [12] | Potency [13] | Potency [14] | outcome [15] | Potency [17] | Potency [16]

CC(=O)Nc1ccn(C2COC(COC(=O)c3ccccc3)O2)c(=O)n1 (centres undefined)
inactive: Potency [1] | Potency [2] | Potency [3] | Potency [4] | Potency [5] | outcome [6] | Potency [7] | Potency [8] | Potency [9] | Potency [10] | Potency [11] | Potency [12] | PLD induction [19] 1.43% [at 1.53 µM] | Potency [14] | outcome [15] | Potency [17] | Potency [16]

Reference: PubChem BioAssay (Tox21)
